# Laboratory results reported in PubChem BioAssay.
# Calls of active or inactive are those of the source.
# Key:
# Albumin (Bos taurus) = Albumin (Bos taurus) (UniProt P02769); assay: compounds binding labelled BSA control protein – biochemical, small-molecule microarray, Alexa647 label, 635/667 nm fluorescence, artefact control for SMM control protein annotation, profiling panel (AID 1118); settings: BSA-A647 binding, fluorescence 635 nm, higher = more signal;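 further: score merges 667 nm emission intensity and signal-to-noise per printed compound spot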
# [1] = probe aXIP binding to arrayed compounds – biochemical, NeuroSMM set, 635/667 nm fluorescence, primary screen (AID 1119); settings: small-molecule microarray, higher = more signal, called active from +8 up or from −8 down;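 further: probe is the protein aXip251-270 applied at 1 µg/mL to compound-printed slides; binding of probe to printed compounds measured as 667 nm fluorescence plus signal to noise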
# [2] = probe aNOTCH3 binding on compound microarray – biochemical, small-molecule microarray, 635/667 nm fluorescence, primary screen (AID 1120); settings: higher = more signal;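 further: probe is a biotin-tagged antibody raised against NOTCH3 rather than NOTCH3 protein; score merges spot fluorescence near 667 nm with spot signal to noise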
# [3] = probe aNOTCH2 binding on compound microarray – biochemical, small-molecule microarray, 635/667 nm fluorescence, primary screen (AID 1121); settings: higher = more signal;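 further: score merges feature fluorescence read at 667 nm with its signal to noise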
# [4] = target: Carbonic anhydrase 2 (Homo sapiens) (UniProt P00918); assay: compounds binding carbonic anhydrase 2 – biochemical, small-molecule microarray, Alexa647-labelled CAII, profiling panel (AID 1122); settings: CAII-A647 binding fluorescence, higher = more signal
# [5] = COS7 lysate on small-molecule microarray, probe aHis, 635 nm (AID 1123); settings: COS7 cell lysate, fluorescence, higher = more signal;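 further: z-score combines 667nm fluorescence intensity with signal-to-noise per printed compound spot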
# [6] = probe aLAP1 signal on lysate-treated microarray – cell lysate, small-molecule microarray, COS7 lysate, primary screen (AID 1124); settings: probe aLAP1, fluorescence, higher = more signal;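 further: lysate comes from COS7 cells expressing LAP1 and is applied at 0.3 µg/mL; score merges spot fluorescence near 667 nm with signal-to-noise over triplicate slides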
# Sam68 (KHDRBS1) = assay: compounds binding KHDRBS1 protein – biochemical, small-molecule microarray, 635 nm fluorescence, primary screen (AID 1125); settings: higher = more signal;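 further: score merges 667 nm channel intensity with signal to noise over triplicate slides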
# [7] = tested on: Chordin-like protein 2 (CHRDL2); assay: compounds binding chordin-like 2 – biochemical, small-molecule microarray, 635 nm fluorescence, primary screen (AID 1126); settings: fluorescence 635 nm, higher = more signal;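 further: printed compound slides probed with Chrdl2 protein at 4 µg/mL for 1 h at 4 C; score merges 667 nm emission intensity with signal to noise over three replicate slides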
# [8] = target: Concanavalin-A (Canavalia ensiformis) (UniProt P02866); assay: compounds binding concanavalin A lectin – biochemical, small-molecule microarray, Alexa647 label, 635 nm, artefact control for SMM control protein annotation, primary screen (AID 1127); settings: ConA-A647 binding fluorescence, higher = more signal;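 further: z combines 667 nm emission intensity with signal-to-noise across three replicate slides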
# [9] = compounds binding Alexa647 anti-His antibody – biochemical, small-molecule microarray, 635 nm fluorescence, artefact control for SMM control protein annotation, primary screen (AID 1128); settings: higher = more signal;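 further: score merges feature fluorescence with signal-to-noise for each printed compound spot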
# [10] = tested on: Human papillomavirus type 1a E7 protein (residues 1-88); assay: HPV1a E7 small-molecule binders, primary screen, biochemical, small-molecule microarray, residues 1-88, 635 nm (AID 1129); settings: small-molecule microarray binding, fluorescence 635 nm; higher = more signal
# [11] = target: Focal adhesion kinase 1 (Homo sapiens) (UniProt Q05397); assay: PTK2 protein binding on printed compound slides – biochemical, small-molecule microarray, 635/667 nm fluorescence, BSA, DTT, primary screen (AID 1130); settings: 635 nm fluorescence, higher = more signal;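 further: composite of spot emission at 667 nm and signal to noise over triplicate slides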
# [12] = tested on: Fibrinogen (Alexa647-labelled); assay: Alexa647-fibrinogen binding to printed small molecules – biochemical, small-molecule microarray, 635/667 nm fluorescence, artefact control for SMM control-protein annotation, profiling panel (AID 1131); settings: fibrinogen-A647 binding fluorescence, higher = more signal;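 further: z-score merges 667 nm fluorescence with per-spot signal-to-noise over triplicate slides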
# [13] = target: Follistatin (Homo sapiens) (UniProt P19883); assay: FST protein binding to printed compounds – biochemical, small-molecule microarray, 635/667 nm fluorescence, primary screen (AID 1132); settings: 635 nm fluorescence, higher = more signal
# [14] = target: Fibroblast growth factor 2 (Homo sapiens) (UniProt P09038); assay: basic fibroblast growth factor binding to printed compounds – biochemical, small-molecule microarray, 635/667 nm fluorescence, primary screen (AID 1133); settings: FGF2, fluorescence 635/667, higher = more signal
# [15] = JC-1 mitochondrial potential readout, lung cancer cells – cell-based, A549, JC-1 fluorescence, basal, 24 h, 100 nL, profiling panel (AID 1138); settings: higher = more signal;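 further: A549 lung adenocarcinoma cells under basal conditions with no added stimulus; test concentration not given here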
# Lefty1 = Lefty1 protein binding to printed compounds – biochemical, small-molecule microarray, 635/667 nm fluorescence, primary screen (AID 1139); settings: fluorescence 635/667, higher = more signal
# [16] = tested on: wheat germ agglutinin (Triticum aestivum), Alexa647-labelled; assay: Alexa647-WGA lectin binding to printed small molecules – biochemical, small-molecule microarray, 635/667 nm fluorescence, artefact control for SMM control-protein annotation, profiling panel (AID 1140); settings: WGA-A647 binding, 635 nm fluorescence, higher = more signal;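 further: score merges 667 nm feature emission with signal to noise over triplicate slides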
# [17] = target: Luciferin 4-monooxygenase (Photinus pyralis) (UniProt P08659); assay: inhibition of purified Photinus pyralis luciferase – biochemical, luminescence, purified enzyme, 2006 set, primary screen (AID 1141); settings: purified firefly luciferase, SteadyGlo luminescence, 30 min; higher = more signal, called active from +8 up or from −8 down;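 further: cell-free assay with purified firefly luciferase at 100 ng per well in PBS; test concentration not given here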
# Sequence of Luciferin 4-monooxygenase (Photinus pyralis) (P08659 whole entry, looked up): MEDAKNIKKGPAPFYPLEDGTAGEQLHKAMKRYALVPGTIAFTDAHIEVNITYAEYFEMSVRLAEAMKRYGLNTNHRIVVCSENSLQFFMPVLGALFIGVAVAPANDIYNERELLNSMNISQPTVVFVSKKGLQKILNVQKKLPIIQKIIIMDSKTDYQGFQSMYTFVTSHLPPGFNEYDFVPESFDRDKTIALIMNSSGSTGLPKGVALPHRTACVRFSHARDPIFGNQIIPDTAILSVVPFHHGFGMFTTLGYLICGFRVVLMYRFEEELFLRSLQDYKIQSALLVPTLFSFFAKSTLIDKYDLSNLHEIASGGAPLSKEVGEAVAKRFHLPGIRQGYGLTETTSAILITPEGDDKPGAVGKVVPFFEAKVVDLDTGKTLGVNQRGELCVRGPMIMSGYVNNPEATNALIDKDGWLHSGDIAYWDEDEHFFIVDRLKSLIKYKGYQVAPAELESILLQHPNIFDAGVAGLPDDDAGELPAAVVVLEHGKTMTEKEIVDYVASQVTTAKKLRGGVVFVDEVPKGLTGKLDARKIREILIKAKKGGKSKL
# Sequence of Follistatin (Homo sapiens) (P19883 whole entry, looked up): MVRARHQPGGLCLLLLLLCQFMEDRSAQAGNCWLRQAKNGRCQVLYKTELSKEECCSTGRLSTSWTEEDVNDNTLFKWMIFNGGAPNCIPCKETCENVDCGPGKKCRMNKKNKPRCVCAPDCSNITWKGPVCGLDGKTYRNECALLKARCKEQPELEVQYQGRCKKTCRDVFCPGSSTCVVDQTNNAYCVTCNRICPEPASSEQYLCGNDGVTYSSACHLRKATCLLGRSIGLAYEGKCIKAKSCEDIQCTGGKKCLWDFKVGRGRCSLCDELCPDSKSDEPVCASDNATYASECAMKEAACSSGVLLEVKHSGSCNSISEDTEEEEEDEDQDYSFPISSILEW
# Sequence of Fibroblast growth factor 2 (Homo sapiens) (P09038 whole entry, looked up): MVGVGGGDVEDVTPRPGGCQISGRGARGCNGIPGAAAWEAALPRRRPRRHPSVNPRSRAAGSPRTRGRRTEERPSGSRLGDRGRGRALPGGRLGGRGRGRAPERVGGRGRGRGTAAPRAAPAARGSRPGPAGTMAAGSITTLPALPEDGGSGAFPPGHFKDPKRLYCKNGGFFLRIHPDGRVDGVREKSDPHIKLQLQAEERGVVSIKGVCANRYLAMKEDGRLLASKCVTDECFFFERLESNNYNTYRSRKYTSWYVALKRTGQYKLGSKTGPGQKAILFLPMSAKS
# Sequence of Albumin (Bos taurus) (P02769 whole entry, looked up): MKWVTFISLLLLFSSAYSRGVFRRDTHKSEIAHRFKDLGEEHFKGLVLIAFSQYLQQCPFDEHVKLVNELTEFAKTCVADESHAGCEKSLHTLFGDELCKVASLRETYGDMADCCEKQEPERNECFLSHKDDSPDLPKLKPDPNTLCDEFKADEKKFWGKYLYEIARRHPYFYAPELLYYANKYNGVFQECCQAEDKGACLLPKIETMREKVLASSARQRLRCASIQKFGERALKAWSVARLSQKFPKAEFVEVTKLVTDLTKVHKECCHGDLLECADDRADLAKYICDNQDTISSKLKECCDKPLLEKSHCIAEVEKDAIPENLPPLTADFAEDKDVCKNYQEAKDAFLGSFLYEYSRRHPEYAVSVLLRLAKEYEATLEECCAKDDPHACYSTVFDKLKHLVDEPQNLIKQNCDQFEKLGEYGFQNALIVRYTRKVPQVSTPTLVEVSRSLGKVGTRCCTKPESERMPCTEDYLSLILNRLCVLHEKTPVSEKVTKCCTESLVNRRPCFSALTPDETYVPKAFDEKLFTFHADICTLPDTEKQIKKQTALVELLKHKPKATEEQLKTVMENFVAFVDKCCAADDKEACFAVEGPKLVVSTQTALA
# Sequence of Focal adhesion kinase 1 (Homo sapiens) (Q05397 whole entry, looked up): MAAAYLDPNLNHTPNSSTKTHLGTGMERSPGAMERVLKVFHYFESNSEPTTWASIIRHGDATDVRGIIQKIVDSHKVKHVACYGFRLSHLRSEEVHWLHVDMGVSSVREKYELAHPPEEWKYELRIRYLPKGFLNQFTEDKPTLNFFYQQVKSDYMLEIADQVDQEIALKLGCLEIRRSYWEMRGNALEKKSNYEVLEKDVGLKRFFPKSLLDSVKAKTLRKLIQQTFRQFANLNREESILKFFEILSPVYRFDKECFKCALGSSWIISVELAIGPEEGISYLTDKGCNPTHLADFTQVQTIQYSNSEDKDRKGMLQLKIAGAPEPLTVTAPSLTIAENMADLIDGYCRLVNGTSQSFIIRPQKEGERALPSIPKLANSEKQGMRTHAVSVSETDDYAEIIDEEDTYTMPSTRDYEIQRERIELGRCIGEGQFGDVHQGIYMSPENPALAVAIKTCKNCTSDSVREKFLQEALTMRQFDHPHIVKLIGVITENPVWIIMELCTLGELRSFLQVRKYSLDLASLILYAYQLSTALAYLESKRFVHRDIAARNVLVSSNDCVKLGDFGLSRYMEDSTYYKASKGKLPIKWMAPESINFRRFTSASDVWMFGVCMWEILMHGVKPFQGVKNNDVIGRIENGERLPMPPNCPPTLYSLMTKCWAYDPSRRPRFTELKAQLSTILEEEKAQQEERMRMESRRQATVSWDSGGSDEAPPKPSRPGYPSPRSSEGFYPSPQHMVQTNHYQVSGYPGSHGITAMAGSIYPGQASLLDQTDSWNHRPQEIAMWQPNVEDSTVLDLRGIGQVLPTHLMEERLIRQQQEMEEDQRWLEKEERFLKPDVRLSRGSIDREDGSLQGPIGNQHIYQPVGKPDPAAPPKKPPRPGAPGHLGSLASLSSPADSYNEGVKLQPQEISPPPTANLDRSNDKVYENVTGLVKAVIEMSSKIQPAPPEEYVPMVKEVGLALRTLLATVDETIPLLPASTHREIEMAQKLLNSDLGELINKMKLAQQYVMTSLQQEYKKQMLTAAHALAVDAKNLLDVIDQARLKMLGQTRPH
# Sequence of Concanavalin-A (Canavalia ensiformis) (P02866 whole entry, looked up): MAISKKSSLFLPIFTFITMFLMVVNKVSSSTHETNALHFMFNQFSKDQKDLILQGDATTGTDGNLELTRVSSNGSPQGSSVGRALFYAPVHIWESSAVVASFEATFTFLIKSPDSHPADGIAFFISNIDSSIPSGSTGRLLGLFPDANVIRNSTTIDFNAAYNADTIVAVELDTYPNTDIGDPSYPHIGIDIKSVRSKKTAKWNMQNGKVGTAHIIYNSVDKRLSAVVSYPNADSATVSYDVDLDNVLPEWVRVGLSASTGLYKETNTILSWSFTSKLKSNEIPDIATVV
SMILES,composite z-score (Albumin (Bos taurus)),composite Z-score [1],composite z-score [2],composite z-score [3],composite z-score [4],composite z-score [5],composite z-score [6],composite z-score (Sam68 (KHDRBS1)),composite z-score [7],composite z-score [8],composite z-score [9],composite z-score [10],composite z-score [11],composite z-score [12],composite z-score [13],composite z-score [14],z-score [15],composite z-score (Lefty1),composite z-score [16],z-score [17]
O=C1OCC=C[C@H]2OC34C=CCN(Cn5nnc6ccccc65)C(=O)[C@H]3N(CCCO)C(=O)[C@@H]4[C@@H]12 (stereo not given in full),-0.877,-0.309 (inactive),-0.279,-0.185,0.847,-0.145,-0.124,-0.196,-0.682,-0.0288,0.21,-0.603,-0.506,-1.3,-0.537,-0.241,-0.842,-0.618,-0.43,0.314 (inactive)
CC1CC/C=C\[C@H]2OC34C=CCN(C(C)C)C(=O)[C@H]3N(CCCCCCO)C(=O)[C@@H]4C2C(=O)O1 (stereo not given in full),-0.0272,-0.416 (inactive),-0.268,-0.145,0.889,-0.63,-0.0532,-1.83,-0.607,-0.594,-0.641,-1.09,-0.278,-1.25,-0.583,-1.09,0.378,-0.547,-0.451,-3.19 (inactive)
COC(=O)C(CC#Cc1ccc2c(c1)[C@]1(C(=O)N2)[C@H](C(=O)N2CCN(c3ncccn3)CC2)[C@H]2C(=O)O[C@H](c3ccccc3)[C@H](c3ccccc3)N2[C@@H]1c1ccc(OCCO)cc1)C(=O)OC,0.535,-0.425 (inactive),0.207,-0.0821,0.259,1.41,-0.192,1.3,0.621,1.07,2.65,1.25,0.179,0.982,1.38,1.63,-1.35,1.31,1.03,-1.22 (inactive)
CC(C)C[C@@H]1NC(=O)[C@@H]2C[C@H](C(=O)NCCCCN(C)C)[C@H](c3cccc(OCCO)c3)N2C1=O,0.434,0.157 (inactive),-0.245,-0.132,0.466,1.63,0.613,0.505,0.175,0.129,-0.421,-0.46,0.392,-1.81,0.787,0.549,-0.57,0.24,0.779,0.857 (inactive)
OCCCC1=CC(c2ccc(CN3CCCC3)cc2)N(Cc2sc3ccccc3c2Cl)CC1 (stereo not given),-0.38,-0.404 (inactive),0.191,-0.0293,0.483,0.504,-0.456,0.982,0.608,0.913,2.68,1.07,0.609,0.311,1.19,1.38,2.11,0.649,0.483,-1.01 (inactive)
C=CCOC(=O)[C@H]1[C@@H]2C(=O)O[C@@H](c3ccccc3)[C@@H](c3ccccc3)N2[C@@H](c2ccc(OCCOC(=O)[C@@H]3C[C@@H]4C(=O)N5CCC[C@H]5C(=O)N4[C@@H]3c3ccc(O)cc3)cc2)[C@]12C(=O)Nc1ccc(I)cc12,-0.572,0.486 (inactive),-0.33,-0.118,0.0118,0.897,0.163,0.27,0.851,1.01,0.796,0.246,0.0398,0.664,1.36,1.16,-1.28,0.698,0.671,-0.873 (inactive)
COc1ccc(C#Cc2ccc3c(c2)[C@]2(C(=O)N3)[C@H](c3ccc(O)cc3)N3[C@H](c4ccccc4)[C@H](c4ccccc4)OC(=O)[C@H]3[C@@H]2C(=O)O)cc1,0.496,0.708 (inactive),0.277,0.163,0.614,1.23,0.483,0.964,0.111,0.868,2.03,1.06,0.324,0.457,0.127,-0.218,-2.05,-0.211,-0.178,-1.37 (inactive)
COCCOC(=O)N1C(=O)[C@@]2(c3cc(C#CCC(C(=O)OC)C(=O)OC)ccc31)[C@H](C(=O)N1CCc3cc(OC)c(OC)cc3C1)[C@H]1C(=O)O[C@H](c3ccccc3)[C@H](c3ccccc3)N1[C@@H]2c1ccc(OCCO)cc1,-0.525,0.654 (inactive),0.15,-0.0357,0.357,1.2,0.519,1.29,0.837,1.11,2.19,1.2,0.497,0.783,1.31,1.45,-1.04,1.02,0.519,-1.25 (inactive)
COCCOC(=O)N1C(=O)[C@@]2(c3cc(C#CC4=CCCCC4)ccc31)[C@H](c1ccccc1OCCO)N1[C@H](c3ccccc3)[C@H](c3ccccc3)OC(=O)[C@H]1[C@@H]2C(=O)Nc1nc2ccccc2s1,0.526,-0.243 (inactive),0.158,-0.0047,0.236,1.06,-0.375,1.32,0.454,1.15,1.16,0.96,0.96,0.868,1.19,0.731,-2.14,1.09,0.754,-2.08 (inactive)
COC(=O)c1c2oc(c1C(=O)OC)C(=O)N(Cc1ccccc1)Cc1cn(nn1)C[C@H](Cc1ccccc1)NC(=O)N[C@H](CO)CC2,0.784,0.535 (inactive),-0.0918,-0.14,0.778,0.87,0.487,0.636,0.369,0.861,0.402,0.848,-0.0924,0.961,0.183,-0.107,0.534,0.717,0.134,0.978 (inactive)
CC=CC(O)C1C=CC2C(=O)N(c3ccccc3)C(=O)C2N1Nc1ccccc1F (stereo not given),0.245,1.48 (inactive),0.541,0.468,0.74,2.08,0.412,0.338,0.295,0.0905,0.817,0.217,0.451,-1.06,0.0954,-0.189,-1.05,-0.844,0.0224,0.597 (inactive)
